The source of these data is ChEMBL document CHEMBL1157539, “Thousands of chemical starting points for antimalarial lead identification” (Nature, 2010).

The test system of this assay is Plasmodium falciparum. Description: GSK_TCMDC: Inhibition of Plasmodium falciparum 3D7 in whole red blood cells, using parasite LDH activity as an index of growth. Test compounds present at 2uM. Type of assay: functional.
For the molecule `CO/C(=C\C=C\c1cc2cc(Cl)c(Cl)cc2[nH]1)C(=O)NCCCN1CCCC[C@@H]1C`, the Inhibition came out at 99%. The figure for `Cc1cccc2nc(-c3cccc(-c4cccc(NC(=O)c5ccc(C(N)=O)cc5)c4)c3)[nH]c12` is 100%; for `CC(C)(C)CCN1CCC(NC(=O)c2ccc(-c3cccc(C(F)(F)F)c3)s2)CC1.O=C(O)C(F)(F)F` it is 93%; for `O=C(/C=C/c1ccc(Cl)c(Cl)c1)N1CCC(CN2CCC(Cc3nc4ccccc4[nH]3)CC2)CC1` it is 100%. In turn, `CN1CCC(NCc2ccc(-c3cccc(S(=O)(=O)NCC4CCCO4)c3)cc2)CC1.O=C(O)C(F)(F)F` (stereo unspecified) yielded an Inhibition of 90%. As for `CCNc1cc(C(=O)N[C@@H](Cc2ccccc2)[C@H](O)CNC(C)Cc2cccc(Cl)c2)cc(N2CCCCS2(=O)=O)c1.Cl` (stereo partly specified), the figure is 98%. The figure for `O=[N+]([O-])c1cc(C(c2ccc(O)c([N+](=O)[O-])c2)C(Cl)(Cl)Cl)ccc1O` is 93%; for `Cc1ccc(CNc2ccc3ncc(-c4cccc(C(=O)NCCN(C)C)c4)n3n2)c(C)c1` it is 100%; for `Cc1nnc(-c2cccc(Nc3ccnc4cc(-c5nccs5)ccc34)c2)o1.Cl` it is 95%. As for `O=C(O)C(F)(F)F.O=[N+]([O-])c1cccc(CNCC2CCN(CCc3ccccc3)CC2)c1`, the figure is 98%; as for `COc1ccc(CNCc2ccc(-c3ccc(-c4nc5cc(C(F)(F)F)ccc5[nH]4)cc3)cc2)cc1.O=C(O)C(F)(F)F`, 100%; as for `CC1(C)CNCc2cc(NC(=O)/C=C/c3ccc(Cl)cc3)ccc21.Cl`, 82%. `CN1CCCN(Cc2ccc(-c3cccc(NC(=O)c4cccc(F)c4)c3)cc2)CC1.O=C(O)C(F)(F)F` gave an Inhibition of 91%. Consider `CC(C)COc1ccc(Cl)cc1Nc1nc(-c2nc3ccccc3[nH]2)cs1.Cl`, for which the Inhibition came to 96%. The molecule `CCC(O)c1ccc(Br)cc1NC(=O)c1cccc(Cl)c1` (stereo unspecified) had an Inhibition of 80%.

Molecule `O=C(Nc1ccc(C(F)(F)F)cc1)NC1CCN(c2ccnc3cc(Cl)ccc23)C1.O=C(O)C(F)(F)F` (stereo unspecified) yielded an Inhibition of 100%.

Turning to `O=C(/C=C/c1ccc(Cl)cc1)NCCCCCN1CCCN(C(=O)Nc2cccc(Cl)c2)CC1`, the Inhibition was found to be 85%. The figure for `CCCc1ccc(NC(=O)c2ccc(CN3CCCN(CC4CCCCC4)CC3)cc2)cc1.O=C(O)C(F)(F)F` is 95%; for `Cc1[nH]c(C)c(-c2ccc(OCc3ccc(F)cc3)nc2)c(=O)c1Br` it is 97%; for `Cc1cc2c(NC(=O)NC3CCN(Cc4ccc(Cl)c(Cl)c4)CC3)cccc2cn1.Cl` it is 100%.

As for `COCCCNC(=O)[C@H]1CNCCN1C(=O)c1ccccc1.O=C(O)C(F)(F)F`, the Inhibition is 97%.

The molecule `CC(=O)c1cc(N2CCOCC2)ccc1N` gave an Inhibition of 91%. In turn, `CC(C)CCN1CCC(Oc2ccc(NC(=O)c3ccccc3)cc2Cl)CC1.O=C(O)C(F)(F)F` returned an Inhibition of 87%. In turn, `O=C(NC1CCN(Cc2ccccc2)CC1)c1cccc(-c2nc3ccc(Cl)cc3[nH]2)c1` gave an Inhibition of 98%. Take `Cc1cccc2nc(-c3cccc(-c4ccc(NC(=O)C5CC(=O)Nc6ccccc65)cc4)c3)[nH]c12` (stereo unspecified): the Inhibition is recorded as 87%. With `CC(C)COc1ccc(Cl)cc1Cc1nc(-c2nc3cccc(CN4CCN(C)CC4)c3[nH]2)cs1`, the Inhibition worked out at 99%. The figure for `O=C(O)C(F)(F)F.O=S(=O)(Nc1ccc(-c2ccc(CN3CCCC3)cc2)cc1)c1cccc2cccnc12` is 91%. The figure for `COc1ccc(-c2cccc(NC(=O)c3cccc(Cl)c3)c2)cc1CN1CCC(O)CC1.O=C(O)C(F)(F)F` is 98%. The molecule `Cl.O=c1cc(NCCCNCc2csc(Br)c2Sc2ccc(Cl)cc2)[nH]c2ccccc12` displayed an Inhibition of 95%. For the molecule `Cc1ccc(Cn2c(N3CCC(C(=O)NCc4cccs4)CC3)nc3ccccc32)cc1`, the Inhibition is given as 99%. As for `N=C(N)Nc1nc(CCCCCCCCc2csc(NC(=N)N)n2)cs1`, the Inhibition was determined as 100%.

Consider `CN(C)c1ccc(CN2CCC(NC(=O)c3ccc(-c4cccc(Cl)c4)s3)CC2)cc1.O=C(O)C(F)(F)F`, for which the Inhibition was 93%. The figure for `Cc1cccc(Cl)c1S(=O)(=O)N1CCCCC(c2ccc(C(F)(F)F)cc2)=N1` is 100%.

The molecule `CCCCCCCCN1CCCN(C(=O)c2cccc(NC(=O)Nc3ccc4ccccc4c3)c2)CC1.O=C(O)C(F)(F)F` came in with an Inhibition of 97%. The molecule `COc1cccc2c1CCN(CCN1CCC(CNC(=O)c3ccc(-c4ccc(C#N)cc4)cc3)CC1)C2` yielded an Inhibition of 99%. As for `CC1(CCCCN2CCC(c3c[nH]c4cnccc34)CC2)C(=O)Nc2cccc(Cl)c21` (stereo unspecified), the Inhibition is listed as 100%.

As usually defined, the Inhibition is the drop in the measured response relative to a control, in per cent. Read a high Inhibition as a response far below the control.
